A short description of assay [1]: compounds binding Alexa647 anti-His antibody – biochemical, small-molecule microarray, 635 nm fluorescence, artefact control for SMM control protein annotation, primary screen (AID 1128).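 Further: score merges feature fluorescence with signal-to-noise for each printed compound spot.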 Particulars: higher = more signal.
For assay [2], the system named is Human papillomavirus type 1a E7 protein (residues 1-88). In words: HPV1a E7 small-molecule binders, primary screen, biochemical, small-molecule microarray, residues 1-88, 635 nm (AID 1129). Particulars: small-molecule microarray binding, fluorescence 635 nm; higher = more signal.
Assay [3] addresses Focal adhesion kinase 1 (Homo sapiens) (UniProt Q05397). In words: PTK2 protein binding on printed compound slides – biochemical, small-molecule microarray, 635/667 nm fluorescence, BSA, DTT, primary screen (AID 1130).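 Further: composite of spot emission at 667 nm and signal to noise over triplicate slides.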 Particulars: 635 nm fluorescence, higher = more signal.
In assay [4] the test system is Fibrinogen (Alexa647-labelled). In words: Alexa647-fibrinogen binding to printed small molecules – biochemical, small-molecule microarray, 635/667 nm fluorescence, artefact control for SMM control-protein annotation, profiling panel (AID 1131).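 Further: z-score merges 667 nm fluorescence with per-spot signal-to-noise over triplicate slides.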 The note with it: fibrinogen-A647 binding fluorescence, higher = more signal.
Assay [5] addresses Follistatin (Homo sapiens) (UniProt P19883). In words: FST protein binding to printed compounds – biochemical, small-molecule microarray, 635/667 nm fluorescence, primary screen (AID 1132). Particulars: 635 nm fluorescence, higher = more signal.
The target of assay [6] is Fibroblast growth factor 2 (Homo sapiens) (UniProt P09038). Nature of the assay: basic fibroblast growth factor binding to printed compounds – biochemical, small-molecule microarray, 635/667 nm fluorescence, primary screen (AID 1133). The note with it: FGF2, fluorescence 635/667, higher = more signal.
A short description of assay [7]: JC-1 mitochondrial potential readout, lung cancer cells – cell-based, A549, JC-1 fluorescence, basal, 24 h, 100 nL, profiling panel (AID 1138).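 Further: A549 lung adenocarcinoma cells under basal conditions with no added stimulus; test concentration not given here.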 The note with it: higher = more signal.
A further assay relates to Lefty1. Nature of the assay: Lefty1 protein binding to printed compounds – biochemical, small-molecule microarray, 635/667 nm fluorescence, primary screen (AID 1139). The note with it: fluorescence 635/667, higher = more signal.
In assay [8] the test system is wheat germ agglutinin (Triticum aestivum), Alexa647-labelled. Nature of the assay: Alexa647-WGA lectin binding to printed small molecules – biochemical, small-molecule microarray, 635/667 nm fluorescence, artefact control for SMM control-protein annotation, profiling panel (AID 1140).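 Further: score merges 667 nm feature emission with signal to noise over triplicate slides.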 The note with it: WGA-A647 binding, 635 nm fluorescence, higher = more signal.
Assay [9] addresses Luciferin 4-monooxygenase (Photinus pyralis) (UniProt P08659). Nature of the assay: inhibition of purified Photinus pyralis luciferase – biochemical, luminescence, purified enzyme, 2006 set, primary screen (AID 1141).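 Further: cell-free assay with purified firefly luciferase at 100 ng per well in PBS; test concentration not given here.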 Particulars: purified firefly luciferase, SteadyGlo luminescence, 30 min; higher = more signal, called active from +8 up or from −8 down.

Calls of active or inactive are those of the source.

Chain of Luciferin 4-monooxygenase (Photinus pyralis) (P08659 whole entry, looked up): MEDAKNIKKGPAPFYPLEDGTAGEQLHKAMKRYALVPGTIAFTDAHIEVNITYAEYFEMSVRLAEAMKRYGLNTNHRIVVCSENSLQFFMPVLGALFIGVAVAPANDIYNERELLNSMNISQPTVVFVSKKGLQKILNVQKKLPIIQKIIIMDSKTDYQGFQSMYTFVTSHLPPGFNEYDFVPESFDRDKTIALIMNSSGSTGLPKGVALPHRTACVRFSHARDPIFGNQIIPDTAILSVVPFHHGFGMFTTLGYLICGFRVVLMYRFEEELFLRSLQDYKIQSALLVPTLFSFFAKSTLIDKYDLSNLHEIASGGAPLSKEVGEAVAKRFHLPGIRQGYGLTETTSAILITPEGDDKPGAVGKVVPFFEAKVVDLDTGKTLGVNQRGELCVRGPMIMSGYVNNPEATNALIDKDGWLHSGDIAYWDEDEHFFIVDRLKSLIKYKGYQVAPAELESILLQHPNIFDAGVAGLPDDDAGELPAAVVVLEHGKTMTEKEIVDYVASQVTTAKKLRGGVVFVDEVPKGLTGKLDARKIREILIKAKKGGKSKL
Chain of Fibroblast growth factor 2 (Homo sapiens) (P09038 whole entry, looked up): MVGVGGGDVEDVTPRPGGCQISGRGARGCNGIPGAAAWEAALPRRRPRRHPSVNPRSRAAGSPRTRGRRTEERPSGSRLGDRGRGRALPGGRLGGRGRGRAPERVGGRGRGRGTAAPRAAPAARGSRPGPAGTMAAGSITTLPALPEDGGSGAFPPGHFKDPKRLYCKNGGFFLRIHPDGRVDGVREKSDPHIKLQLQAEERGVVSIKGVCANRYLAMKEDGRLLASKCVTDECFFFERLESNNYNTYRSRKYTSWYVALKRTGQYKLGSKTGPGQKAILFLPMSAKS
Chain of Follistatin (Homo sapiens) (P19883 whole entry, looked up): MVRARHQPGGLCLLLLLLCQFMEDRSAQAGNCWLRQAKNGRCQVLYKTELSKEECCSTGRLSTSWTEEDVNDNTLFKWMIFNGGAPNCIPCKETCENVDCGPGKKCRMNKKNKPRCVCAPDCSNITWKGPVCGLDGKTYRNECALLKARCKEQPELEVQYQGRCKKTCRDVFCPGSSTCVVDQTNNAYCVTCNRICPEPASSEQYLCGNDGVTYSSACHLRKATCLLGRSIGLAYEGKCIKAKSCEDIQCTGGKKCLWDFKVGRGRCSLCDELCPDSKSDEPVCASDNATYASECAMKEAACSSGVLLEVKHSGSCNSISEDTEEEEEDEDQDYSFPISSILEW
Chain of Focal adhesion kinase 1 (Homo sapiens) (Q05397 whole entry, looked up): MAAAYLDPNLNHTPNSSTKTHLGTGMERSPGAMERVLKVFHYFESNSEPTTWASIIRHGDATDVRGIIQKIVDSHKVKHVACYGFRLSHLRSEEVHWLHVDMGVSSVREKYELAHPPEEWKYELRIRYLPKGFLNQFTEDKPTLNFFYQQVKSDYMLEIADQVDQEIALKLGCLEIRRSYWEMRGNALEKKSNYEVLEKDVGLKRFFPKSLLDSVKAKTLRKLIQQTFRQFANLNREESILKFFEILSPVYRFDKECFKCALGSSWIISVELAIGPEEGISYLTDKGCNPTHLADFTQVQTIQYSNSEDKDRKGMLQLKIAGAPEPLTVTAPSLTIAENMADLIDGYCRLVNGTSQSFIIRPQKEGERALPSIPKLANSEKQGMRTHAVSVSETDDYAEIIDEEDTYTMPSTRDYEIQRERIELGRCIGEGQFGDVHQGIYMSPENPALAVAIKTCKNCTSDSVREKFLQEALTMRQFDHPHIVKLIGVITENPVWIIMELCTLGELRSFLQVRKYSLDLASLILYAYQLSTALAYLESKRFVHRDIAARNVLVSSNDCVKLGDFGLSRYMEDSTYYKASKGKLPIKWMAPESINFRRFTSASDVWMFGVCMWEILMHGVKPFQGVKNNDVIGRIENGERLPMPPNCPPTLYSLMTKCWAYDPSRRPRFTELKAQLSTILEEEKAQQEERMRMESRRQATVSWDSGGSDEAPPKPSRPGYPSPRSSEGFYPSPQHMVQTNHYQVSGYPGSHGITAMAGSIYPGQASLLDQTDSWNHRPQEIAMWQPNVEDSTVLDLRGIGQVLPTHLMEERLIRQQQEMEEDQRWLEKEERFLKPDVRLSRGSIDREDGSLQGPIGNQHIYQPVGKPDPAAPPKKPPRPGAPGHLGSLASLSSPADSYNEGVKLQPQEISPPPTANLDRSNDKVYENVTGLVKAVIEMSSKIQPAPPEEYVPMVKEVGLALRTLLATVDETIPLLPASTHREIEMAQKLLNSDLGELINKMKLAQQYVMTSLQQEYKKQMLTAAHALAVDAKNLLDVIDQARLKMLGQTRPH

On to `CN1C(=O)C2C=CC(C(O)c3ccc(-c4ccccc4)s3)N(Nc3ccccc3)C2C1=O` (stereo not given), for which the composite z-score in assay [1] is 1.33; in assay [2], 1.19; in [3], 0.283; in [4], 0.96; in assay [5] it was 1.12; in assay [6] it was -0.0002. In addition, the values for the composite z-score (in the assay with Lefty1; in [8]) were -0.304 and 1.07, respectively. In addition, the z-score was 0.5 in [7] and 0.17 (inactive) in assay [9].

Regarding `COc1ccc([Si](C)(C)[C@H]2[C@H](CCn3cc([C@H](O)c4ccccc4)nn3)O[C@@]3(C(=O)N(c4ccccc4)c4ccccc43)[C@@H]2C)cc1`, the composite z-score in [1] was 0.448; in [2], -0.431; in [3], -0.4; in assay [4], -0.651; in [5] it was 1.24; in [6] it was 0.195. Besides, the composite z-score was found to be 1.51 with Lefty1 and 0.428 in assay [8]. The z-score in [7] was 0.903; in [9], 0.687 (inactive).

On to `COc1ccc(CCNC(=O)[C@@]2(Sc3ccc(C)cc3)CC(=O)N(Cc3cc(C(F)(F)F)cc(C(F)(F)F)c3)[C@@H]2c2ccc(CO)cc2)cc1`, for which the composite z-score was -0.588 in [1]; -1.49 in assay [2]; -0.545 in assay [3]; -1.07 in [4]; -1.83 in assay [5]; -2.57 in assay [6]. Besides, the composite z-score in the assay with Lefty1 is -1.25; in assay [8], 0.0191. Further, the z-score in assay [7] is -0.138; in assay [9], -0.877 (inactive).

Regarding `CC(C)C[C@@H]1NC(=O)C([C@@H](C)OCc2ccccc2)NC(=O)[C@@]23C(=O)N[C@@H](Cc4ccccc4)C2[C@H](C)[C@@]2(C)O[C@H]2C3/C=C/CC/C=C/CNC1=O` (stereo not given in full), the composite z-score in assay [1] was 0.48; in assay [2] it was 0.809; in assay [3], 0.87; in assay [4], -0.209; in assay [5] it was 0.761; in [6], 1.11. The composite z-score in the assay on Lefty1 was 0.659; in [8], 0.503. Besides, the results for the z-score in [7] and in [9] were 0.728 and 0.533 (inactive), respectively.

As for `C=C(C(=O)CC[C@@H](OC(C)=O)c1cccc(OCCO)c1)C(C)C`, the composite z-score in assay [1] was 0.83; in assay [2], 0.54; in assay [3], 0.217; in assay [4] it was -0.281; in assay [5], 0.549; in assay [6] it was -0.531. The values for the composite z-score (in the assay on Lefty1; in [8]) were 0.889 and 0.449, respectively. In addition, the z-score in assay [7] was -0.106; in assay [9], -1.08 (inactive).

For `COCCOC(=O)N1C(=O)[C@@]2(c3cc(C#CC4(O)CCCCCC4)ccc31)[C@H](c1ccc(OCCO)cc1)N1[C@H](c3ccccc3)[C@H](c3ccccc3)OC(=O)[C@H]1[C@@H]2C(=O)N1CCCCCCC1`, the composite z-score in assay [1] came to 0.459; in [2] it was 1.21; in assay [3], 0.175; in assay [4] it was 0.95; in [5], 1.39; in assay [6], 1.47. The composite z-score with Lefty1 was 1.16; in assay [8] it was 1.32. Also, the z-score in [7] was -1.31; in [9], -1.34 (inactive).

For the compound `O=C1NC(=O)C2C1C=CC(C(O)c1ccc(F)cc1)N2Nc1ccccn1` (stereo not given), the composite z-score in assay [1] worked out at 0.842; in assay [2], 0.399; in assay [3], 0.113; in assay [4], 0.796; in [5] it was 0.269; in [6], 0.0568. Further, the composite z-score is -0.269 in the assay with Lefty1 and 0.118 in assay [8]. In addition, the values for the z-score in [7] and in assay [9] were -0.108 and -0.855 (inactive), respectively.

Regarding `COCCOC(=O)N1C(=O)[C@@]2(c3cc(C#CCCO)ccc31)[C@H](C(=O)N1CCc3cc(OC)c(OC)cc3C1)[C@H]1C(=O)O[C@H](c3ccccc3)[C@H](c3ccccc3)N1[C@@H]2c1ccccc1OCCO`, the composite z-score came to 0.362 in assay [1]; 1.19 in assay [2]; 0.496 in assay [3]; 0.87 in [4]; 1.41 in assay [5]; 1.3 in assay [6]. The composite z-score in the assay on Lefty1 is 1.3; in assay [8] it was 0.603. In addition, the figures for the z-score in assay [7] and in assay [9] were -0.976 and 0.151 (inactive), respectively.

For `CC1CC/C=C\[C@H]2OC34C=CCN(c5ccc(Cl)cc5)C(=O)[C@H]3N(CCCO)C(=O)[C@]4(C)C2C(=O)O1` (stereo not given in full), the composite z-score in assay [1] was -0.567; in assay [2] it was -0.796; in assay [3], -0.444; in [4], -1.67; in assay [5], -0.6; in assay [6] it was -1.2. The results for the composite z-score (with Lefty1; in assay [8]) were -0.157 and -1.34, respectively. Further, the z-score in assay [7] was 0.58; in assay [9] it was -0.0112 (inactive).

Regarding `CC(C)CNC(=O)[C@@H]1c2ccccc2C(=O)N(Cc2ccccc2)[C@H]1c1ccc(CO)cc1`, the composite z-score is 1.85 in [1]; 0.601 in assay [2]; 0.0313 in assay [3]; -0.66 in assay [4]; -0.0977 in [5]; 0.605 in assay [6]. For the same compound, the composite z-score in the assay on Lefty1 is -1.7; in assay [8], -0.481. Also, the z-score in assay [7] was 0.0606; in assay [9], 0.0723 (inactive).

For `C=CCN1C(=O)[C@]2(O[C@H](CCn3cc([C@H](O)c4ccccc4)nn3)[C@@H]([Si](C)(C)c3ccc(OC)cc3)[C@@H]2C)c2cc(N3C(=O)c4cccc5cccc3c45)ccc21`, the composite z-score is 0.72 in [1]; 0.268 in [2]; 0.33 in assay [3]; 0.182 in assay [4]; -0.167 in assay [5]; 0.102 in assay [6]. The figures for the composite z-score (with Lefty1; in assay [8]) were 0.102 and 0.453, respectively. Also, the figures for the z-score in [7] and in assay [9] were 1.01 and -0.719 (inactive), respectively.

As for `Cc1ccc(S[C@]2(C(=O)NCCN3CCOCC3)CC(=O)N(C3CCCCC3)[C@@H]2c2ccc(CO)cc2I)cc1`, the composite z-score came out at 0.893 in assay [1]; 1.2 in assay [2]; 1.14 in assay [3]; 0.926 in assay [4]; 0.972 in assay [5]; 0.236 in [6]. For the same compound, the figures for the composite z-score (with Lefty1; in assay [8]) were 1.21 and 0.977, respectively. For the same compound, the z-score was 1.23 in assay [7] and 0.827 (inactive) in [9].

`CN(C)C(=O)[C@]1(Cc2ccccc2CN=[N+]=[N-])N=C(c2ccc(OCCCO)cc2)O[C@@H]1c1ccccc1N=[N+]=[N-]`: the composite z-score in [1] is 0.266; in [2], 1.23; in assay [3], 0.977; in assay [4] it was 1.02; in assay [5], 1.18; in assay [6], -0.0347. Besides, the figures for the composite z-score (with Lefty1; in assay [8]) were -0.136 and 1.12, respectively. Also, the z-score in assay [7] was 0.568; in assay [9] it was -9.41 (active).

For the origin of these results see PubChem BioAssay.
